# In PubChem BioAssay:
# Active and inactive are the calls of the source.
# Columns and labels:
# [1] = tested on: PRMT1 (protein arginine N-methyltransferase 1); experiment: small molecules binding arginine methyltransferase PRMT1 – biochemical, small-molecule microarray, 635 nm fluorescence, primary screen (AID 1088); conditions: higher = more signal;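 further: binding of Prmt1 protein to compounds spotted on small-molecule microarray slides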
# [2] = growth effects on S. cerevisiae YJM789 – YJM789 clinical isolate, OD600, 24 h, basal, primary screen (AID 1089); conditions: higher = more signal, called active from +8 up or from −8 down;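 further: growth of clinical yeast isolate S. cerevisiae YJM 789 seeded 1000 cells per well; test concentration not given here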
# [3] = S. pombe growth modifiers, basal conditions – strain 972, OD600, 24 h, no modulator, primary screen (AID 1090);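 further: basal condition with compound alone and no growth modifier present; test concentration not given here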; conditions: S. pombe 972 growth, higher = more signal, called active from +8 up or from −8 down
# [4] = budding yeast growth modifiers under rapamycin – strain BY4716, OD600, 96 h, primary screen (AID 1091); further: test concentration not given here; conditions: S. cerevisiae BY4716 + rapamycin, higher = more signal, called active from +8 up or from −8 down
# [5] = biological target: Torsin-1A-interacting protein 2 (Homo sapiens) (UniProt Q8NFQ8); experiment: small molecules binding lysate-expressed LULL1 – cell lysate, human LULL1 lysate, 635/667 nm fluorescence, primary screen (AID 1092); conditions: small-molecule microarray, hLULL1 lysate binding, 635 nm fluorescence; higher = more signal;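 further: probe is lysate of COS7 cells overexpressing human LULL1; score merges per-feature 667 nm fluorescence with signal-to-noise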
# [6] = optical density change of DRC41 E. coli – strain DRC41, OD650, 24 h, E. coli filamentation project, primary screen (AID 1093);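 further: MC1000 strain lacking acrAB efflux and sulA so SOS filamentation is blocked; test concentration not given here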; conditions: E. coli DRC41 growth, higher = more signal, called active from +8 up or from −8 down
# [7] = probe aLefty2 binding to arrayed compounds – biochemical, biotinylated probe, 635/667 nm fluorescence, primary screen (AID 1094); conditions: small-molecule microarray, higher = more signal;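 further: score merges spot fluorescence near 667 nm with spot signal-to-noise ratio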
# [8] = tested on: Noggin (protein binding on small-molecule microarray); experiment: small molecules binding Noggin protein – biochemical, 635/667 nm fluorescence, primary screen (AID 1095); conditions: 635 nm fluorescence, higher = more signal;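 further: score merges 667 nm feature fluorescence with signal to noise over triplicate slides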
# [9] = biological target: Neurogenic locus notch homolog protein 3 (Homo sapiens) (UniProt Q9UM47); experiment: small molecules binding NOTCH3 protein – biochemical, 635/667 nm fluorescence, primary screen (AID 1096); conditions: small-molecule microarray, 635 nm fluorescence, higher = more signal
# [10] = probe aEGFR binding to arrayed compounds – biochemical, biotinylated probe, 635/667 nm fluorescence, primary screen (AID 1097); conditions: small-molecule microarray, higher = more signal;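 further: probe is a biotinylated anti-EGFR antibody binding compounds printed on slides; score combines fluorescence near 667 nm and signal to noise of each spot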
# Torsin-1A-interacting protein 2 (Homo sapiens), sequence (Q8NFQ8 whole entry, looked up): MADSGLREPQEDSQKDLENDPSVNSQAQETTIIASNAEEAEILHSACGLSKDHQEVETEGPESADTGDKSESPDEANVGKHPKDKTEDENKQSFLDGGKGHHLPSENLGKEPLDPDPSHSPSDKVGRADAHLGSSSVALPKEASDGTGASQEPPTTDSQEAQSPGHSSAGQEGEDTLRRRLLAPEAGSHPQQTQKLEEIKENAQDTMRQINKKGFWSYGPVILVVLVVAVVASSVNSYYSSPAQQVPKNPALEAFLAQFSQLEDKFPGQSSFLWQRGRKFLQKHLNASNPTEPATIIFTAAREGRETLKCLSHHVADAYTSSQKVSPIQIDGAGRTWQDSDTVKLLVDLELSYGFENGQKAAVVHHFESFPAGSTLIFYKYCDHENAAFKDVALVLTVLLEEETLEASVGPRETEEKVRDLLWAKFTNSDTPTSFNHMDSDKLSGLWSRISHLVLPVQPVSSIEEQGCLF
# Neurogenic locus notch homolog protein 3 (Homo sapiens), sequence (Q9UM47 whole entry, looked up): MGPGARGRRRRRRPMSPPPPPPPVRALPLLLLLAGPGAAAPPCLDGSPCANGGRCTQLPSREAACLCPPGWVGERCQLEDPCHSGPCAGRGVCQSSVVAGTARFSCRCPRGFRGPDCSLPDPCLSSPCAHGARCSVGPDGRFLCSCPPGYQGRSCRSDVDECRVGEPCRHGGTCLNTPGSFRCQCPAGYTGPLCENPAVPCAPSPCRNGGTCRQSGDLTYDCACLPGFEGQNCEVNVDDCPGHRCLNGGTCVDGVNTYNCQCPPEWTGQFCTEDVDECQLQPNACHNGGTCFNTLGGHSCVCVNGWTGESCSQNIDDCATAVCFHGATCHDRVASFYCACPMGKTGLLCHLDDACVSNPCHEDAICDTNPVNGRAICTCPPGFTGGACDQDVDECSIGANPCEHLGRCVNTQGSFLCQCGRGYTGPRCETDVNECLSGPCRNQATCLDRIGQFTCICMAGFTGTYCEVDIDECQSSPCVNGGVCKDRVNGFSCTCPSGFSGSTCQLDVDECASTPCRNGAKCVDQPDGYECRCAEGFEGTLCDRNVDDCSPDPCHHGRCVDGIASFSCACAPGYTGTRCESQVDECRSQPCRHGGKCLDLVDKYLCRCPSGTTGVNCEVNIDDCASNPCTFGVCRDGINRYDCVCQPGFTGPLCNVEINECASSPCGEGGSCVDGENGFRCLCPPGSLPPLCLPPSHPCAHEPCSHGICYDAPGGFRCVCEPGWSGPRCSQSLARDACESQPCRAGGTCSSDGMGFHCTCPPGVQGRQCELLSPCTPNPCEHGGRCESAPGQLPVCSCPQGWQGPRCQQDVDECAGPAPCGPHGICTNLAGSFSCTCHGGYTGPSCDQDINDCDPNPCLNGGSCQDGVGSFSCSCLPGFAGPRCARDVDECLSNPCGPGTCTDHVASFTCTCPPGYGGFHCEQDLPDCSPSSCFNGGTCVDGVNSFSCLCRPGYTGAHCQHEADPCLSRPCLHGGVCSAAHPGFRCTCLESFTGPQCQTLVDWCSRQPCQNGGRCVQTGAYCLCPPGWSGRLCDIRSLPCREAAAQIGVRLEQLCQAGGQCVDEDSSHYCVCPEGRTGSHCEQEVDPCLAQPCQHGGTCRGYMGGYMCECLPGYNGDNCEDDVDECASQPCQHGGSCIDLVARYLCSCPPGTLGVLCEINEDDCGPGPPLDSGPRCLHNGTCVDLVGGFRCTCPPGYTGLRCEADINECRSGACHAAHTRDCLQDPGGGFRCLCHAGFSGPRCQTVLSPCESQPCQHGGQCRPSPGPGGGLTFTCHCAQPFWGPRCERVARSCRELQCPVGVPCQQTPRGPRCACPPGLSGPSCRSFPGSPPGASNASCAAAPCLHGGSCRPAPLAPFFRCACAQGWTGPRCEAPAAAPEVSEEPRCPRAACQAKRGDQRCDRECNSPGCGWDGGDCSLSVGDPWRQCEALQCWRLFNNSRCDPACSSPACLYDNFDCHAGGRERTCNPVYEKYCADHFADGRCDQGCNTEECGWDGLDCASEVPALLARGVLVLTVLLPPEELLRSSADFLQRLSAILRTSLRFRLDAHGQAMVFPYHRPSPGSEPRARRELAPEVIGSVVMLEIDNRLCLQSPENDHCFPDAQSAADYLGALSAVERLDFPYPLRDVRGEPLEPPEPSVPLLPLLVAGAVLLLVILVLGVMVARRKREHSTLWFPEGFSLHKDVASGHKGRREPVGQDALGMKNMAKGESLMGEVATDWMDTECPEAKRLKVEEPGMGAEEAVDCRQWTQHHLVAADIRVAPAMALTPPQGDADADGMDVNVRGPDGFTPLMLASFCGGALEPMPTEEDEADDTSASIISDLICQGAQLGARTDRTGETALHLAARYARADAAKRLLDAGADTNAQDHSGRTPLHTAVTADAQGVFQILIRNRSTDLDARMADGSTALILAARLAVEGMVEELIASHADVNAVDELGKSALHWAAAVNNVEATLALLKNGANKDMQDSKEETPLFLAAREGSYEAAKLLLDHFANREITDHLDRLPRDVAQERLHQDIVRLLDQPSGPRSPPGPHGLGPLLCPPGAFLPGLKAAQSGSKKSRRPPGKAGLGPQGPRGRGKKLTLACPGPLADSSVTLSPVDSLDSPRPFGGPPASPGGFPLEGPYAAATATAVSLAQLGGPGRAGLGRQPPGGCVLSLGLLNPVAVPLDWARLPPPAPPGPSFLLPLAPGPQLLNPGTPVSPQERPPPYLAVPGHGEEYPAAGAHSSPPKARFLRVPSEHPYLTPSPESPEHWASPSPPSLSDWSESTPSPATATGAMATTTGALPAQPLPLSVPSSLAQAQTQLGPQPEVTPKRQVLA
Structure (SMILES),composite z-score [1],z-score [2],z-score [3],z-score [4],composite z-score [5],z-score [6],composite z-score [7],composite z-score [8],composite z-score [9],composite z-score [10]
CCOC(=O)[C@@H]1CCCCN1C(=O)C(=O)OC,0.828,0.0293 (inactive),0.656 (inactive),-0.131 (inactive),0.377,0.66 (inactive),-0.0728,0.415,0.717,-0.133
Cc1ccc(N2C(=O)c3ccccc3[C@@H](C(=O)NCCCN(C)C)[C@@H]2c2ccc(CO)cc2)nc1,0.0027,-0.292 (inactive),-0.636 (inactive),-0.81 (inactive),-0.732,0.213 (inactive),0.186,-0.572,-0.916,0.576
CS(=O)(=O)CCOC(=O)C1=CC(CCCO)=CC(c2ccc(CN3CCCC3)cc2)N(Cc2sc3ccccc3c2Cl)C=C1C(=O)OCCS(C)(=O)=O (stereo not given),1.54,-0.381 (inactive),-5.83 (inactive),-1.41 (inactive),2.06,-0.853 (inactive),0.27,0.563,1.04,0.447
CCCCC(CC)C(O)C1C=CC2C(=O)N(C)C(=O)C2N1Nc1ccccc1 (stereo not given),1.36,0.307 (inactive),-0.592 (inactive),0.695 (inactive),2.87,-0.931 (inactive),-0.121,0.123,1.03,-0.154
CCCCC[C@H]1OC[C@@]23C=C(Br)[C@@H](CC12)[C@@]1(CO1)C3=O (stereo not given in full),0.915,-1.01 (inactive),-6.44 (inactive),-0.76 (inactive),0.24,-0.971 (inactive),-0.231,0.483,0.0322,-0.122
COc1ccccc1CN1C(=O)c2ccccc2[C@](Cc2ccccc2I)(C(=O)O)[C@@H]1c1ccc(CO)cc1,1.51,0.443 (inactive),0.812 (inactive),-0.0193 (inactive),2.45,1.28 (inactive),-0.0031,0.653,1,0.554
COc1cc2c(cc1O)C(c1ccc(CN3CCCC3)cc1)N(Cc1cc3c(cc1Br)OCO3)CC2 (stereo not given),-0.137,-0.312 (inactive),-6.22 (inactive),-1.83 (inactive),0.502,-3.03 (inactive),-0.0576,-0.244,0.313,-0.176
CC(C)[Si]1(C(C)C)OCc2cc(C3CC3)nc(-c3ccc(Oc4ccccc4)cc3)c21,-0.834,1.95 (inactive),1.12 (inactive),2.1 (inactive),-0.229,-0.26 (inactive),-0.13,-0.27,-0.488,-0.062
COCCOC(=O)N1C(=O)[C@@]2(c3cc(C#CCNC(N)=O)ccc31)[C@H](C(N)=O)[C@H]1C(=O)O[C@H](c3ccccc3)[C@H](c3ccccc3)N1[C@@H]2c1ccccc1OCCO,1.47,1 (inactive),0.346 (inactive),1.91 (inactive),2.07,-0.658 (inactive),0.0389,0.506,1.08,-0.071
CO[C@H]1O[C@H](CO)[C@@H](OC(=O)Nc2ccc(Br)cc2)[C@@H]2OC(=O)[C@@H](Cc3ccccc3)C/C=C/C[C@H](Cc3ccccc3)C(=O)O[C@@H]12,1.44,1.1 (inactive),-0.295 (inactive),3.58 (inactive),2.01,1.03 (inactive),0.0378,0.202,0.464,-0.0668
COCCOC(=O)N1C(=O)[C@@]2(c3cc(C#CC4=CCCCC4)ccc31)[C@H](c1ccccc1OCCO)N1[C@H](c3ccccc3)[C@H](c3ccccc3)OC(=O)[C@H]1[C@@H]2C(=O)N1CCN(c2ncccn2)CC1,1.57,0.218 (inactive),-0.377 (inactive),2.44 (inactive),0.456,1.05 (inactive),-0.142,0.729,1.12,-0.067
O=C(O)[C@@H]1C[C@@H]2C(=O)N3CCC[C@H]3C(=O)N2[C@@H]1c1ccc(O)cc1,1.56,-0.475 (inactive),-0.854 (inactive),0.0128 (inactive),1.34,2.46 (inactive),0.226,1.93,1.01,0.12
C[N+](C)(C)CCCCCCNC(=O)[C@@H]1C[C@@H]2C(=O)N3CCC[C@H]3C(=O)N2[C@@H]1c1ccc(O)cc1,1.43,-0.913 (inactive),0.214 (inactive),-0.696 (inactive),2.9,0.2 (inactive),-0.0216,1.4,1.03,0.0401
